Experimental data taken from PubChem BioAssay AID489018 (Southern Research Specialized Biocontainment Screening …, 2010).
Among all 2,300 compounds or so, about 350 (15%) were called active. A selection follows. Entries with a potency or affinity are not part of this list. Unmarked numbers belong to inactive results. The rule behind the calls is not given here.

assay: HepG2 cell cytotoxicity, dose response, cytotoxicity control for non-replicating M. tuberculosis project (AID 489018); conditions: series mostly up to 20 µM; viability: at the top concentration;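 note: HepG2 human liver cells; 100% = vehicle-treated cells and 0% = background signal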

SMILES	viability
COc1ccccc1-c1nnc(Sc2nc([N+](=O)[O-])nn2C)o1	90.9%
Cc1cc(C)c(C(=O)COC(=O)c2ccc([N+](=O)[O-])o2)cc1C	105%
COc1ccc2cc(C(=O)C3CCCN(Cc4cccc(C)n4)C3)ccc2c1 (configuration not stated)	96.1%
CCCCOc1ccc(NC(=O)CN2CCN(Cc3ccccc3)CC2)cc1	96.9%
CC(C)(C)c1ccccc1OCCOCCN1CCCCCC1	98.4% [at 5 µM]
CS/C(Nc1cc(Cl)ccc1Cl)=C(/C#N)C(=O)c1ccco1	87.2%
Cc1[nH]c2ccccc2c1C(=O)COC(=O)c1ccc([N+](=O)[O-])s1	114%
c1ccc(-c2n[nH]c(-c3ccccn3)n2)nc1	93.6%
c1ccc(Nc2nc(-c3ccccn3)cs2)cc1	101% [at 5 µM]
COC(=O)C(C)Oc1ccc2cc(-c3ccccc3)c(=O)oc2c1 (configuration not stated)	103%
O=C(CCS(=O)(=O)Cc1ccccc1)Nc1ncc([N+](=O)[O-])s1	112% [at 5 µM]
O=S(=O)(c1ccc(OCC2CO2)cc1)c1ccc(OCC2CO2)cc1 (configuration not stated)	75.9%
Cc1ccccc1C(=O)NN1CC(C(=O)OCc2ccc(Cl)c(Cl)c2)CC1=O (configuration not stated)	119%
CCC(C)c1ccc(OCCn2ccnc2)cc1 (configuration not stated)	80%
Cc1ccc2nc(C)c3c(c2c1)COC3	104%
Cc1[nH]n(-c2cccc(Cl)c2)c(=O)c1/C=N/n1c(C)nc2ccccc2c1=O	109% [at 5 µM]
CC(C)(C)NCC1(CO)SC(N)=NC1=O (configuration not stated)	106%
CCOC(=O)/C=C1\Nc2ccccc2OC1=O	77.3%
COc1cc(NC(=O)C/C(C)=N/NC(=O)c2cccs2)c(OC)cc1Cl	73.3%
O=C(Nc1nnc(-c2ccco2)o1)c1cccc2ccccc12	108%
COC(=O)c1cc(-c2ccc(OC)cc2)on1	116%
COc1ccc(/C=C/c2nc3ccccc3c(=O)o2)cc1	113% [at 5 µM]
CC(=O)c1ccc(OC(=O)c2ccc(-n3nc(C)cc3C)cc2)cc1	103% [at 5 µM]
Cn1nnc(NC(=O)COc2ccc(C3CCCCC3)cc2)n1	106%

SMILES	viability
O=Cc1ccnc(-c2ccc(OC(=O)c3ccco3)cc2)n1	101%
Cc1ccc(N/N=C2\CS(=O)(=O)N(C)c3ccsc32)cc1	101%
COc1cc(OC)cc(C(=O)NNC(=O)c2ccccn2)c1	82.4% [at 5 µM]
O=C(N/N=C/c1ccc(Br)s1)c1cccnc1	94%
O=C(N/N=C/c1ccc[nH]1)c1cccnc1	90.3%
O=C(N/N=C/c1ccccn1)c1cc([N+](=O)[O-])cc([N+](=O)[O-])c1	97.3%
COc1ccc(C(=O)N/N=C/c2cccc3cccnc23)cc1	73%
O=C(N/N=C/c1ccccn1)c1cccc([N+](=O)[O-])c1	99.3%
COc1ccc(OCC(=O)NNC(=O)c2ccccn2)cc1	102%
COc1cccc(NC(=O)c2ccc(C(=O)c3ccccc3)o2)c1	96.3%
Cc1ccc2[nH]c(C)c(CCNC(=O)c3cc4cc([N+](=O)[O-])ccc4oc3=O)c2c1	101%
Cc1cccc(NCCC(=O)c2ccc([N+](=O)[O-])cc2)c1C	96.3%
CC(C)c1ccc(C2=C(O)c3ccccc3C(=O)C2=O)cc1	88.6%
O=C(CC1CCCC1)OCn1nnc2ccccc2c1=O	109%
O=C(c1cc([N+](=O)[O-])cc([N+](=O)[O-])c1)N(Cc1nnc(-c2ccccc2Cl)o1)C1CC1	91.3%
O=C1N/C(=N\c2ccccn2)SC1Cc1ccc(Cl)cc1 (configuration not stated)	106%
COc1cc(/C=C/c2ccc3c([N+](=O)[O-])cccc3n2)ccc1OCC(=O)O	107%
CCCOc1ccc(-c2nc(C#N)c(NCCCn3ccnc3)o2)cc1	98.4%
O=C(CCSc1nnc(-c2ccccc2)o1)N1CCOCC1	106% [at 5 µM]
Cc1onc(-c2ccccc2)c1C(=O)O/N=C(\N)c1ccc([N+](=O)[O-])o1	97%
O=C(COC(=O)c1ccc(Br)o1)NCCCc1ccccc1	102%
Oc1ccccc1Nc1nc(NCC2CCCO2)c2ccccc2n1 (configuration not stated)	89.7%
O=C(c1ccc([N+](=O)[O-])s1)N1CCN(c2cccc(Cl)c2)CC1	82.3%
O=c1oc(-c2cccs2)nc2c1cnn2-c1ccccc1	94.1%

SMILES	viability
Cc1ccc(-c2nn(-c3ccccc3)cc2/C=N/NC(=O)c2ccncc2)o1	95.2%
NC(N)=N/N=C/c1cn(-c2ccccc2)nc1-c1cccs1	92.5% [at 5 µM]
O=C(N/N=C/c1cccc2nccnc12)c1ccncc1	105%
CC(C)(C)Sc1ccc2nc3c(n2c1)CCCC3	95%
CCOC(=O)C(Nc1ccc2ccccc2c1)C(=O)OCC	103%
CC1Cc2ccccc2N1C(=O)COC(=O)c1ccc(Cl)nc1 (configuration not stated)	108%
O=C(N/N=C/c1ccc([N+](=O)[O-])s1)c1ccccc1	89.3%
CC(C)(C)OC(=O)N/N=C\c1ccc([N+](=O)[O-])s1	91%
Cc1ccc(C(=O)N/N=C/c2ccc([N+](=O)[O-])s2)cc1	84.5%
O=C(N/N=C/c1ccc([N+](=O)[O-])s1)c1cccc(Br)c1	101% [at 5 µM]
O=C(CNC(=O)c1cccc(F)c1)N/N=C/c1ccc([N+](=O)[O-])s1	95.8% [at 5 µM]
O=C(N/N=C/c1ccc([N+](=O)[O-])s1)c1ccncc1	119%
CCOC(=O)N/N=C\c1ccc([N+](=O)[O-])s1	75.2%
COC(=O)N/N=C/c1ccc([N+](=O)[O-])s1	75.5%
Oc1oc(-c2ccco2)nc1C=Nc1cccc(Cl)c1	107%
CCCCOC(=O)C1CCCC(C(=O)OCCCC)N1 (configuration not stated)	109% [at 5 µM]
COC(=O)COc1ccc(S(=O)(=O)N2CCCCCC2)cc1	111%
O=C(CNC(=O)c1ccco1)OCc1ccc(C(=O)Oc2ccccc2)cc1	96.8%
Cn1c(-c2cccc([N+](=O)[O-])c2)cnc1NCc1cccc(F)c1	95.6%
Cc1ccc(C)c(-c2csc(NC(=O)c3cnccn3)n2)c1	98.1%
O=C(Nc1nnc(-c2ccccn2)o1)c1cccc(Cl)c1	89.9% [at 5 µM]
COCCOC(=O)c1c(C)oc2ccc(OC(=O)c3ccco3)cc12	106% [at 5 µM]
O=C(Nc1nnc(-c2ccc(Br)cc2)o1)C1=COCCO1	99.3% [at 5 µM]
O=C(c1ccc(-c2ccc([N+](=O)[O-])cc2)o1)N1CCCCCCC1	92.1%

SMILES	viability
FC(F)(F)c1nnc2ccc(Cl)nn12	77.7%
COc1cc(/C=N/Nc2cccc3cccnc23)cc(OC)c1O	115%
COc1ccc(/C=N/Nc2cc(C)nc(-n3nc(C)cc3C)n2)cc1	99.2% [at 5 µM]
COc1ccc(Nc2ccccc2N)cc1	92.6%
Cc1cc(N/N=C/c2ccccc2O)c2ccccc2n1	100% [at 5 µM]
COc1ccc2nc(/N=C(\N)NC(=O)C(C)(C)C)nc(C)c2c1	89%
Cc1nnc(N/N=C/c2ccc(Br)cc2)n1N	100%
O=C(c1ccccc1)c1nc[nH]c1C(=O)Nc1ccccc1	85.1%
COC(=O)C(O)(c1ccc(NC(=S)NC(=O)c2ccccc2)cc1)C(F)(F)F (configuration not stated)	105%
O=C(N=Nc1c(O)[nH]c2ccc(Br)cc12)c1ccccc1-n1cccc1	78.4%
O=C(Oc1ccccc1)c1ccc(NC(=O)c2ccco2)cc1	109%
O=C1NC(=O)C(=Cc2ccc(Oc3ccc([N+](=O)[O-])cc3)cc2)C(=O)N1	111%
c1ccc2sc(SCc3ccc(-c4nnco4)cc3)nc2c1	77%
CCCCNC(=O)Nc1nnc(-c2ccc(Cl)cc2)o1	104%
CC(NC(=O)c1cc([N+](=O)[O-])cc([N+](=O)[O-])c1)c1ccc(-n2ccnc2)cc1 (configuration not stated)	96.5%
Cc1cccc(OCCN2CSC(=S)N(C)C2)c1	105%
Clc1cccc(CNCCNCc2cccc(Cl)c2)c1	100%
Clc1ccc(OCCCNCc2ccccc2)c2ccccc12	80%
Clc1ccc(Cl)c(OCCCCNCc2ccccc2)c1	94.7%
COc1cc(CNC2CCCC2)cc(Cl)c1OCc1ccc(F)cc1	93.5% [at 5 µM]
COC(=O)C1CC(=O)N(c2ccc(OCc3ccccc3Cl)cc2)C1 (configuration not stated)	94.5%
COc1cc(CNCCc2ccccc2)cc(Br)c1OCC(=O)Nc1ccccc1C	85.8%
N#C/C(N=Nc1ccccc1O)=N\Nc1ccccc1O	93% [at 5 µM]
O=C(OCC#CCSc1nc2ccccc2o1)c1ccco1	90.8%

SMILES	viability
O=C(CCNc1ccc(Cl)cc1)c1cccs1	109%
O=C(N/N=C/c1ccccn1)c1cccc(S(=O)(=O)Nc2ccccc2Cl)c1	90%
CC(=O)Nc1nc2ccccc2n1CCOc1ccccc1Cl	71.9%
COc1cccc2cc(-c3nc4ccccc4o3)c(=O)oc12	108%
NC(=O)c1ccc(N=Cc2ccc([N+](=O)[O-])s2)cc1	108% [at 5 µM]
CCC(C)(C)c1ccc(OCC(=O)Nc2ccncc2)cc1	105% [at 5 µM]
Cc1nnc(N/N=C/c2ccc(-c3ccc(Br)cc3)o2)n1N	98.3%
O=C(Nc1nnc(-c2ccc(Cl)cc2)o1)c1nc2ccccc2s1	101%
Cc1ccc2nc(CCc3nc4ccc(C)cc4[nH]3)[nH]c2c1	99.9%
O=C(CCNc1ccc(Cl)c(C(F)(F)F)c1)c1ccco1	97.3% [at 5 µM]
CN(C)CCNc1c2c(c(C#N)c3nc4ccccc4n13)CCCC2	99.8%
COc1cccc(-c2cc3nc4c(c(NCC(C)(C)CN(C)C)n3n2)CCCC4)c1	87.6%
CSc1ccc(CNc2ncc(-c3cccc([N+](=O)[O-])c3)n2C)cc1	100%
CCCCCCCC(=O)NNC(=O)c1ccc(F)cc1	97.3% [at 5 µM]
CCCCCCCC(=O)N/N=C(/C)c1c(O)cc(C)oc1=O	107% [at 5 µM]
O=C(OCc1c(Cl)cccc1Cl)c1ccccn1	103%
COC(=O)COc1cccc(NC(=O)COc2ccccc2)c1	98.3% [at 5 µM]
O=C(N/N=C/C(Br)=C/c1ccccc1)c1cnccn1	95.7%
O=C(N/N=C/C(Br)=C/c1ccccc1)c1ccncc1	99.2%
COc1ccc(NC(=O)CCCN2C(=O)/C(=C\c3ccco3)SC2=S)cc1	97.5%
O=c1[nH]c(=O)n(Cc2ccccc2Cl)c(O)c1/C=C1/C=CC=N1	96.3%
